# Rows were chosen to be rich in hits. Some 6.5% of all compounds tested hit in one or more screens of this group.
# VACV mCherry inh: vaccinia inhibition (mCherry reporter); 310,000 tested, 0.63% active; Vaccinia virus mCherry reporter infection, fluorescence; Potency, µM (titrated, usually from 36.5 µM), for inactives: at the highest dose activity change, negative = inhibition, most hits filed as inhibitors; calls by dose curve; tested in A549 cells; note: potency is the fitted concentration of half-maximal effect; nearly all actives have a fitted effect of over 35% in size
# FMDV inh: blocks foot and mouth disease virus. FMDV antiviral cell-based qHTS. Potency, µM (doses to about 57.9 µM), inactives show at the top dose activity change, negative = inhibition, actives largely listed as inhibitors. 410,000 tested, 1.2% active. AID 1159524; calls by dose curve; tested in HEK293T cells; note: read-out not given here; potency is the fitted concentration of half-maximal effect; nearly all actives have a fitted effect of over 45% in size
# HCMV inh: inhibitors of human cytomegalovirus; HFF cells, HCMV-luciferase reporter, 72 h; active compounds read low; activity change, negative = inhibition, % at 57.5 µM; 410,000 tested, 4.5% active; AID 1259415; in the data active = activity change below about -60%; inconclusive = no clear call, values can overlap the other calls; inactive = above about -39%
#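 Screen run at 2 compound doses on HFFs infected with reporter HCMV, MOI 1 PFU/cell. Luciferase activity from cell lysates at 72 h post infection gave inhibition relative to buffer-only and Salinomycin wells.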
# Marburg entry inh: blocks Marburg virus binding to or entry into cells; Marburg virus pseudotyped entry inhibition, cell reporter; Potency, µM (titrated, usually from 37.8 µM), for the others: at the top dose activity change, negative = inhibition, actives largely listed as inhibitors; 300,000 tested, 1.8% active; AID 540276; calls by dose curve; tested in HEK293 cells; note: potency is the fitted concentration of half-maximal effect
# LASV entry inh: inhibitors of Lassa virus binding or cell entry; 300,000 tested, 1.2% active; Potency, µM (top dose mostly 37.9 µM), for inactives: at the highest dose activity change, negative = inhibition, hits mostly inhibitors; Lassa virus pseudotype entry inhibition, cell reporter; calls by dose curve; tested in HEK293 cells; note: potency is the fitted concentration of half-maximal effect; nearly all actives have a fitted effect of over 50% in size
# VACV Venus inh: inhibitors of vaccinia virus (Venus reporter) | Vaccinia virus Venus reporter expression, fluorescence | Potency, µM (doses to about 36.5 µM), for the others: at the top dose activity change, negative = inhibition, usual class: inhibitors | 330,000 tested, 0.46% active | AID 720580; calls by dose curve; tested in A549 cells; note: potency is the fitted concentration of half-maximal effect; nearly all actives have a fitted effect of over 30% in size
# * hit, by the source's call; i = inactive; ? = inconclusive; / = no result shown; + = active, no number; [ ] = another dose, or the depositor's remark. % is set by controls: 0 for no effect and ±100 for the full control effect.
SMILES,VACV mCherry inh,FMDV inh,HCMV inh,Marburg entry inh,LASV entry inh,VACV Venus inh
CCOc1ccc(NC(=O)c2ccc(-c3csc(C)n3)cc2)cc1,-14%,-20%,16,7%,5%,-18%
COc1ccc(OC)c(NC(=O)c2nc(S(=O)(=O)Cc3ccccc3)ncc2Cl)c1,-1%,7.1µM*,-99*,?,?,-8%
CCc1nc2ccccc2c(C(=O)OCC(=O)Nc2ccc(S(=O)(=O)N3CCOCC3)cc2)c1C,?,?,-32,?,?,?
N=c1c(C(=O)NCc2ccco2)cc2c(=O)n3ccccc3nc2n1CCc1ccccc1,/,-23%,?,?,?,-1%
CCOC(=O)c1cnn(-c2cccc(F)c2)c1C1CCNCC1,-5%,2%,-5,-1%[46.1 µM],9%[46.1 µM],-11%
Cc1c(C(=O)Nc2cccc(-c3nc4ccccc4s3)c2)oc2ccc(F)cc12,-18%,4%,36,27%[46.1 µM],11%[46.1 µM],-7%
Cc1cc(C)cc(NC(=O)Nc2ccc3c(c2)N(C)C(=O)CS3)c1,-29%,?,7,/,/,-22%
CCOc1ccc(C(=O)Nc2c(C(=O)c3ccc(OC)cc3)oc3ccccc23)cc1,-1%,-1%,8,-15%[46.1 µM],8%[46.1 µM],1%
CCOC(=O)c1ccc(N2C(=O)[C@@H](c3ccccc3)[C@H]2c2ccccc2)cc1,i,-21%,0,/,/,-8%
CCOC(=O)/C(=N/Nc1ccccc1)N1CCCc2ccccc21,-10%,?,-63*,?,-1%,-14%
CCCCNC(=O)c1cnn2c(C)c(Cc3c(C)cc(C)cc3C)c(C)nc12,-15%,16µM*,-21,/,?,?
CN(C)CCCNc1cc(C(C)(C)C)nc2c(-c3ccc(Cl)cc3)cnn12,i[7.34 µM],1%,-103*,?,?,-5%[7.34 µM]
Cc1ccccc1CCNC(=O)c1ccc(Cl)c(S(=O)(=O)N2CC(C)OC(C)C2)c1 (configuration not stated),-21%,18µM*,-88*,?,-20%,?
CCc1ccc(NC(=O)c2nc(SCc3ccccc3F)ncc2Cl)cc1,-20%,/,/,/,/,-16%
O=C1c2ccccc2C(=O)c2c1cccc2-n1nnc2ccccc21,-16%[7.34 µM],-15%,-15,3%[46.1 µM],8%,-11%[7.34 µM]
CCn1c(COc2ccc(=O)n(-c3ccccc3)n2)nnc1SCc1cccc(OC)c1,/,1%,-1,6%,8%,/
Cc1cccn2c(=O)c3cc(C(=O)NC4CCCC4)c(=N)n(Cc4ccc(F)cc4)c3nc12,-5%[7.34 µM],-12%,-16,/,/,9%[7.34 µM]
COC(=O)c1ccccc1NC(=O)CN1CCCCC1,+,-18%,-19,?,?,+
CC/C(=N/Nc1ccc(Cl)cc1)c1cnnc(SC)n1,-13%,10%,1,3%,18%,0%
O=C(CSCc1cccc(Cl)c1)Nc1ccccc1-c1ccccc1,-3%,-28%,-63*,?,4%,-19%
CC(C)(C)c1ccc(C(=O)Nc2c(C(=O)c3ccc(F)cc3)oc3ccccc23)cc1,-2%,-23%,1,-5%[46.1 µM],8%[46.1 µM],2%
CCOC(=O)Cn1c(=O)oc2cc(S(=O)(=O)N3CCC(C(=O)OCC)CC3)ccc21,1%,-19%,2,-1%[46.1 µM],11%[46.1 µM],-5%
COc1ccc([C@H]2C[C@@H](O)[C@H](n3cc(-c4ccc(F)cc4)nn3)CN2Cc2cccs2)cc1,/,/,/,8.9µM*,/,/
COc1ccccc1OCCCCCc1c(C)n[nH]c1C,/,?,-61*,-19%,0%,/
COc1ccc(Cl)cc1NC(=O)C(C)N(C)Cc1ccc(C(F)(F)F)cc1 (configuration not stated),i,?,-87*,?,-10%,-16%
C=CCc1ccccc1OCC(O)CNC(C)C (configuration not stated),0%,-21%,-9,18µM*,2%,-11%
COc1ccc(OC)c(NC(=O)C(C)n2c(=O)c(-c3ccccc3NC(C)=O)nc3ccccc32)c1 (configuration not stated),-14%,-10%,-2,-10%[46.1 µM],-11%[46.1 µM],-11%

# Source: PubChem BioAssay (National Center for Advancing Translational Sciences (NCATS))
